Results published in PubChem BioAssay (NCATS).
Results filed as inconclusive are left out. Where a call stands in place of a potency, no number is given. Active and inactive are the calls of the source. Calls come from the whole dose curve; as a rule, active = well fitted cell-killing curve with a large enough effect; inconclusive = small, poorly fitted or top-dose-only effect; inactive = flat fitted curve, though single readings scatter.

Assay: qHTS of pediatric cancer cell lines to identify multiple opportunities for drug repurposing: Primary screen for TC32 cells (AID 1347089); note: nearly all actives have a fitted effect of over 60% in size
Details: TC32 Ewing sarcoma viability, CellTiter-Glo luminescence, 48 h; series mostly up to 45.8 µM
Excerpt: Drug repurposing or repositioning has been offered as a strategy for drug development in oncology programs. This approach has special potential for childhood cancers and other rare or orphan diseases, where the expected return on new drug development has been a disincentive to pharmaceuticals.
In this project we exploit the poly-pharmacology of drugs to discover new indications via phenotypic screening of a panel of 19 well-characterized cell lines derived from solid tumors seen in children and adolescents. The goal is to identify approved drugs with previously unrecognized anticancer properties that has the potential to reveal new mechanisms and biological processes involved in carcinogenesis or drug resistance. We employed a titration-based paradigm (quantitative high-throughput screening or qHTS), where all compounds were tested at multiple concentrations for their effect on cell viability. Concentration-response curves (CRCs) were derived directly from the primary screen, and both potency and efficacy values were used to identify compounds with robust bioactivity profiles. We screened the NIH Chemical Genomics Center (NCGC) Pharmaceutical Collection (NPC) and Mechanism Interrogation Plate (MIPE) small molecule collections of approved and investigational compounds against these cell lines; and measured metabolically active cells after 48 hours of compound treatment as a proxy for cell viability.
Assay Submitter: Nathalia J. Martinez, National Center for Advancing Translational Sciences, National Institutes of Health, Rockville, MD, USA; email: natalia.martinez@nih.gov
[1] Shen, M et al. Quantitative high-throughput phenotypic screening of pediatric cancer cell lines identifies multiple opportunities for drug repurposing. Oncotarget 2017 Dec 19;9(4):4758-4772. PMID 29435139.
The cells were obtained from University of North Carolina (UNC), Pediatric Preclinical Testing Program (PPT), and Coriell Institute (CI).
qHTS cell viability assay:
Cells were assayed in growth media at a density of 500-1,000 cells/well. Five microliters of cells were dispensed into 1,536-well, white, solid-bottom, TC-treated plates (Greiner Bio One) using a multidrop dispenser and incubated at 37 degrees C, 5% CO2, under a humidified atmosphere for 5 hours. Twenty-three nanoliters of compounds and controls (neutral control DMSO or positive control bortezomib at final concentration of 2.3 uM) were subsequently transferred by Kalypsys pintool. For primary screens, the MIPE collection was tested at 11-point dilutions (final concentrations range from 0.78 nM to 46 µM) and the NPC collection at 8-point dilutions (final concentrations range from 0.59 nM to 46 µM). Compounds tested in follow-up screens were assayed at 11-point dilutions. Cells were incubated for 48 hours, followed by addition of 3 uL of CellTiter-Glo (Promega). After a 15min incubation at room temperature, samples were analyzed for luminescence intensity using a ViewLux High-throughput CCD imager equipped with clear filters.
Potency is the fitted concentration of half-maximal effect.

| SMILES | Potency |
| --- | --- |
| CC(=O)SC[C@@H](C)C(=O)N1CCC[C@H]1C(=O)N[C@@H](Cc1ccccc1)C(=O)O | inactive |
| CCC1=C[C@@H]2CN(C1)Cc1c([nH]c3ccccc13)[C@@](C(=O)OC)(c1cc3c(cc1OC)N(C)[C@@H]1[C@@](O)(C(=O)OC)[C@H](OC(C)=O)[C@]4(CC)C=CCN5CC[C@]31[C@@H]54)C2 | 104 nM (active) |
| COc1cccc2nc(-c3cccs3)nc(NN3C(=O)C=C(C)C3=O)c12 | 1860 nM (active) |
| CNC(=O)c1ccc(N2C(=S)N(c3cnc(C#N)c(C(F)(F)F)c3)C(=O)C23CCC3)cc1F | inactive |
| CC(NCc1ccc2c(c1)nc(NC(=O)c1ccc(-c3cn[nH]c3)s1)n2CC(C)(C)O)C(C)(C)C (stereo not given) | 2620 nM (active) |
| CNC(=O)CN1CCC(Oc2cc3c(Nc4cccc(Cl)c4F)ncnc3cc2OC)CC1 | 930 nM (active) |
| Nc1nc(-c2nn(Cc3ccccc3F)c3ncccc23)nc(N)c1N1CCOCC1 | inactive |
| COCCn1c2c([n+](Cc3cnccn3)c1C)C(=O)c1ccccc1C2=O | 65.8 nM (active) |
| CS(=O)(=O)N1CCN(Cc2cc3nc(-c4cccc5[nH]ncc45)nc(N4CCOCC4)c3s2)CC1 | 829 nM (active) |
| COc1c(N2C[C@@H]3CCCN[C@H]3C2)c(F)cc2c(=O)c(C(=O)O)cn(C3CC3)c12 | inactive |
| Cc1ccc(S(=O)(=O)Nc2cc(Cl)ccc2C(=O)Nc2nc(-c3ccccc3)cs2)cc1 | inactive |
| CNc1nccc(-c2cccnc2Oc2cc(C(=O)Nc3cccc(C(F)(F)F)c3)ccc2C)n1 | inactive |
| CC(C)c1nn(-c2c(Cl)cccc2Cl)c2nc(Cc3ccc(OCCO)cc3)[nH]c(=O)c12 | 131 nM (active) |
| O=C(O)CO.[NH2-].[NH2-].[Pt+2] | inactive |
| O=C(Cc1ccc(-c2ccc(OCCN3CCOCC3)cc2)cn1)NCc1ccccc1 | 117 nM (active) |
| Cc1c(Cn2c(C)nc3c(C(=O)O)cc(N4CCOCC4)cc32)cccc1C(F)(F)F | inactive |
| CC(C)C[C@H](NC(=O)CNC(=O)c1cc(Cl)ccc1Cl)B(O)O | 2940 nM (active) |
| Cc1cc(N2CCOCC2)cc2[nH]c(-c3c(NC[C@@H](O)c4cccc(Cl)c4)cc[nH]c3=O)nc12 | 739 nM (active) |
| COC(=O)Nc1nc2ccc(C(=O)c3ccc(F)cc3)cc2[nH]1 | inactive |
| COc1cc2c(Oc3ccc(-c4cnc(Nc5ccc(F)cc5)n(C)c4=O)cc3F)ccnc2cc1OCCCN1CCOCC1 | 11700 nM (active) |

| SMILES | Potency |
| --- | --- |
| CNC(=O)c1nn(C)c2c1C(C)(C)Cc1cnc(Nc3ccc(N4CCN(C)CC4)cc3)nc1-2 | 2620 nM (active) |
| O=C(O)CCCc1c[nH]c2ccccc12 | inactive |
| COc1cc(=C2C=c3ccccc3=N2)[nH]c1=Cc1[nH]c(C)cc1C | inactive |
| Cn1c2cc(S(C)=O)sc2c2cnn(Cc3cccc(N)c3)c(=O)c21 (stereo not given) | inactive |
| CN1CCC(CNc2ccc3ncc(-c4cccc(OC(F)(F)F)c4)n3n2)CC1 | inactive |
| Nc1ccc(C(=O)c2cc3c(ccc4ccccc43)[nH]2)cc1 | 7390 nM (active) |
| CCC[C@H](NC(=O)C(C#N)=Cc1cccc(Br)n1)c1ccccc1 | inactive |
| CC(C)(C)c1cc(NC(=O)Nc2ccc(-c3cn4c(n3)sc3cc(OCCN5CCOCC5)ccc34)cc2)no1 | inactive |
| CCCCOc1c(C(=O)c2c(F)cc(C)cc2F)cnc2n[nH]cc12 | inactive |
| CCCCCCCCCC(=O)N[C@@H](Cc1c[nH]c2ccccc12)C(=O)N[C@H](CC(N)=O)C(=O)N[C@@H](CC(=O)O)C(=O)N[C@@H]1C(=O)NCC(=O)N[C@@H](CCCN)C(=O)N[C@@H](CC(=O)O)C(=O)N[C@H](C)C(=O)N[C@@H](CC(=O)O)C(=O)NCC(=O)N[C@H](CO)C(=O)N[C@@H]([C@@H](C)CC(=O)O)C(=O)N[C@@H](CC(=O)c2ccccc2N)C(=O)O[C@@H]1C | inactive |
| CC=CC1=C(C(=O)O)N2C(=O)[C@H](NC(=O)[C@H](N)c3ccc(O)cc3)[C@@H]2SC1 | inactive |
| Clc1ccc2ncc(-c3cccc(NC4CNC4)n3)n2c1 | inactive |
| Cc1cn2cc(C(=O)N(C)CCO)cc(N[C@@H]3CCOc4cccc(C)c43)c2n1 | inactive |
| COc1cc2c(NC3CCN(C(C)C)CC3)nc(C3CCCCC3)nc2cc1OCCCN1CCCC1 | inactive |
| O=C(O)c1ccc2c(c1)nc(Nc1cccc(Cl)c1)c1ccncc12 | inactive |
| O=C(NCCS(=O)(=O)c1ccc(C(F)(F)F)cn1)c1ccc(Cl)cc1 | inactive |
| CCn1nnc2c(N3CCOCC3)nc(-c3ccc(NC(=O)Nc4ccc(C(=O)N5CCN(C)CC5)cc4)cc3)nc21 | 29.4 nM (active) |
| CCc1cc2c(cc1N1CCC(N3CCOCC3)CC1)C(C)(C)c1[nH]c3cc(C#N)ccc3c1C2=O | inactive |
| C[C@@H]1COC(Nc2ccc3ncnc(Nc4ccc(OCc5nccs5)c(Cl)c4)c3c2)=N1 | inactive |
| CC[C@@]1(O)C(=O)OCc2c1cc1n(c2=O)Cc2cc3cc(O)ccc3nc2-1 | 41.5 nM (active) |
